Assay results reported in ChEMBL document CHEMBL3988442, “University of Dundee, Small-Polar-MMV Screening Library” (2021).
Out of some 48,000 compounds screened, about 13,000 (27%) showed an effect of 50% or more. Some of the results follow.

Tested on: Wolbachia pipientis
Assay: Anti-Wolbachia Cell-Based Screen
Assay type: functional
Design: scale not given: in the data most compounds retested in dose-response had high values
Conditions: 5 µM

| Compound | Percent Effect |
| --- | --- |
| COc1ccc(O[C@H]2COCCN(Cc3cccc4c3OCO4)C2)cc1 | -9.045% |
| Cc1cc(C(=O)NCC2CCCC2)c(C)n1-c1cccnc1 | 5.973% |
| COc1ccccc1C(=O)NC(CC(=O)O)c1cccs1 (stereo unspecified) | 13.12% |
| CCCc1nnc(N2CCN(c3ccccc3OCC)CC2)o1 | 99.15% |
| O=C(COc1cccc(Br)c1)N1CCOCC1c1ncon1 (stereo unspecified) | -1.613% |
| CC(=O)NCC1CCN(c2cc(C(C)C)nc3ccnn23)CC1 | -0.4994% |
| Cn1cccc1C(=O)NS(=O)(=O)c1cnn(-c2ccccc2F)c1 | -15.01% |
| CC1=N[C@@]2(CC[C@@H]3CN(Cc4ccccc4)C[C@@H]32)C(=O)N1CC1CC1.O=C(O)C(F)(F)F | 87% |
| CC(C)c1noc(C(C)N2CCN(Cc3ccccc3C#N)CC2)n1 (stereo unspecified) | -2.438% |
| O=C(Nc1cc(F)ccc1OCC1CCCO1)c1ccccn1 (stereo unspecified) | -3.019% |
| CCc1nc(C2CCCN(C(=O)c3ccc(OC)cc3)C2)no1 (stereo unspecified) | 87.64% |
| CCc1nc(CN2CCCN(CC(=O)Nc3cccnc3)CC2)no1 | 22.91% |
| Cc1cc(C)c2c(N(C)CC3CCOC3)ncnc2n1 (stereo unspecified) | 14.02% |
| Cc1nn2cccnc2c1C(=O)NCc1ccnc(OCC2CC2)c1 | 2.843% |
| O=C(NCc1ccnc(O)c1)NCC1CCCC1 | -3.505% |
| COCCN1Cc2ccccc2C2(CCN(S(C)(=O)=O)CC2)C1 | 109.9% |
| O=c1cc(N2CCNCC2)cnn1Cc1noc(C2CCCC2)n1 | 5.676% |
| CCCc1n[nH]c(C2CN(C(=O)c3ccc[nH]3)CCO2)n1 (stereo unspecified) | 125.3% |
| Nc1nc(SCc2ccc3c(c2)OCO3)ns1 | 92.69% |
| Cc1ccsc1-c1nccn1CCN1CCCOC1=O | 94.33% |
| CSCC1CCCN1CCc1ccncc1 (stereo unspecified) | 7.935% |
| CS(=O)(=O)N1CCC(CSc2ccccc2)C1 (stereo unspecified) | 7.413% |
| CCN(CC(=O)NC)C(=O)c1cc(-c2cccc(Cl)c2)no1 | -2.874% |
| c1cc(-c2noc([C@@H]3CCCN3C3CCC3)n2)cc(N2CCCC2)n1 | -5.247% |
| COC(C)(C)c1noc(C2(C#N)CCCCC2)n1 | -1.328% |
| CCC1c2ccsc2CCN1C(=O)NCc1ccccn1 (stereo unspecified) | 11.42% |

| Compound | Percent Effect |
| --- | --- |
| Cc1nc(CNC(=O)Cn2nc(-c3ccc(F)cc3)oc2=O)cs1 | -1.04% |
| CCCc1nncn1-c1cc(OC)ccc1OC | -4.578% |
| Cc1nc(C(NC(=O)C2CCCC2)c2ccccc2F)no1 (stereo unspecified) | -17.79% |
| Cc1cc(C)n(CC2CCCN2CC(=O)Nc2nnc(C)s2)n1 (stereo unspecified) | -4.484% |
| CCn1c(CN(C)C)nnc1C1CCN(Cc2cccc(F)c2F)CC1 | 8.209% |
| Cc1nn(CC(=O)N2CCCCC2Cn2cccn2)c(C)c1Cl (stereo unspecified) | -2.313% |
| CN(C)Cc1nnc2n1CCCN(C(=O)c1c[nH]cn1)C2 | -1.146% |
| Cc1nnc(-c2ccc(C(=O)Nc3ccnc(N(C)C)n3)cc2)o1 | -7.444% |
| Cc1ccc(N2CCCC(NCc3ccncc3)C2)nn1 (stereo unspecified) | 1.645% |
| COCCCC(=O)Nc1cccnc1N1CCCCC1 | 0.2962% |
| CCn1nc(C)c(CCNC(=O)c2coc(CN3CCOCC3)c2)c1C | -5.303% |
| CC(=O)N1CCC2(CC1)CNc1ccc(F)cc12 | -3.15% |
| CC(C)(C(=O)NCc1ccccc1F)n1cc(Br)cn1 | 10.35% |
| c1cncc(OCc2noc3c2CN(Cc2ccoc2)CC3)c1 | 7.434% |
| O=C(NC[C@H]1OC[C@@H](NCc2ccccc2)[C@@H]1O)Nc1ccccc1 | -15.87% |
| CC(C)(NS(C)(=O)=O)c1nc(-c2cccc(Cl)c2)no1 | 115.9% |
| CCN1C(=O)C2(CCOCC2)c2cc(NC(=O)c3cc(C)n[nH]3)ccc21 | -4.188% |
| Cn1nnc2c(sc3nc(N4CCOCC4)c4c(c32)CCC4)c1=O | 117% |
| CNc1nc(C(=O)NCc2cccnc2N(C)C)cs1 | -18.64% |
| O=C(Nc1nncs1)NC1CCc2ccccc21 (stereo unspecified) | -2.226% |
| COc1ccc(-n2ncc(C(C)NC3Cc4ccccc4C3)c2C)cc1 (stereo unspecified) | 4.346% |
| CC(NCC1CCN(CCO)CC1)c1cccc(Cl)c1 (stereo unspecified) | -3.921% |
| Cc1nc(C2CCCN(C(=O)CN3CCCNC3=O)C2)sc1C (stereo unspecified) | 6.53% |
| CCCC(NC(=O)c1cc(C2CC2)[nH]n1)c1nnc2ccccn12 (stereo unspecified) | 4.911% |
| CC(C(N)=O)N(C)CCCc1cc(-c2ccc(F)cc2)n(C)n1 (stereo unspecified) | 117.2% |
| CS(=O)(=O)N1Cc2nccn2CC(CN2CCCC2=O)C1 (stereo unspecified) | -14.04% |

| Compound | Percent Effect |
| --- | --- |
| Cn1cc(N2CCCC(Nc3ccc4c(c3)NC(=O)CC4)C2=O)cn1 (stereo unspecified) | -4.573% |
| CS(=O)(=O)N1CCC(Nc2ccnc3ccc(Cl)cc23)CC1 | -4.778% |
| Cc1nc(CN2CCC3(CCCN(Cc4ccncc4)C3)C2=O)cs1.O=C(O)C(F)(F)F.O=C(O)C(F)(F)F.O=C(O)C(F)(F)F (stereo unspecified) | 97.27% |
| COC(=O)CSCc1noc(-c2ccc(Cl)cc2)n1 | 23.78% |
| Cc1ccc(-c2ccc(=O)n(CC(=O)Nc3nccs3)n2)cc1 | 124.1% |
| Cc1ncsc1-c1nc(-c2cccc(CN3CCOCC3)c2)no1 | 1.772% |
| Cc1cc(Br)cnc1N(C)CC1CCOC1 (stereo unspecified) | 110.5% |
| O=C(NCC1(c2ccc(F)cc2)CCC1)N1CCC2(C1)OCCO2 | -19.46% |
| Cc1ncc(C(=O)NCCNc2ccncc2)s1 | 106.3% |
| CC(C)CN1CCO[C@H]2CCN(c3cnccn3)CC[C@@H]21.O=C(O)C(F)(F)F | 107% |
| NC(=O)CN1CC(O)c2ccccc2S1(=O)=O (stereo unspecified) | 96.32% |
| Cc1cccc(CNCc2c(C)nn(C)c2N2CCOCC2)n1 | -8.764% |
| CCS(=O)(=O)N1CCOC2(COCCN(C(C)=O)C2)C1 (stereo unspecified) | -3.912% |
| Cc1noc(C2CN(S(=O)(=O)C3CC3)Cc3ccnn3C2)n1 (stereo unspecified) | -3.92% |
| CN(CCO)Cc1nnc(C2CCN(C(=O)c3ccccn3)CC2)n1C | -1.336% |
| Cc1ncccc1CNCC1CCN(CC(O)c2ccccc2)CC1 (stereo unspecified) | 6.479% |
| CC(Nc1ccc(CN2CCCC2=O)cc1)c1ccc(C#N)cc1 (stereo unspecified) | 3.244% |
| CC(c1nccs1)n1cc(-c2cc(CN3CCCCC3)cs2)nn1 (stereo unspecified) | 17.2% |
| CCc1ccc(C(=O)N2CCCC3(CCCC(=O)N3C)C2)cc1 (stereo unspecified) | 97.96% |
| CCn1nc(C)cc1C(=O)N1C[C@@H]2C[C@@H](c3nnc(C)[nH]3)O[C@@H]2C1 | 102% |
| COCCS(=O)(=O)NCC(C)c1cccc(C)c1 (stereo unspecified) | -6.365% |
| CCN(CC)Cc1ccccc1NC(=O)N(C)Cc1ccccc1O | -1.773% |
| CCC(=O)N(CCN(C)C)Cc1ccc(F)c(F)c1 | 182.8% |
| CCn1ncc2c1C(COC)CN(Cc1ccc(OC)cc1)C2 (stereo unspecified) | 12.18% |
| OCCOCCN1CCCC1c1nc2cc(F)ccc2[nH]1 (stereo unspecified) | -0.6121% |
| Cc1ccc(C(=O)N2CCCC(c3nncn3C)C2)c(C)c1 (stereo unspecified) | 142.4% |

| Compound | Percent Effect |
| --- | --- |
| CC(=O)N1CCCCC1c1nc2c(c(NC3CCCC3)n1)CN(C)CC2 (stereo unspecified) | 71.52% |
| CNS(=O)(=O)c1ccc(CN(C)Cc2nc3ccc(F)cc3[nH]2)cc1 | 112.9% |
| CC(C)CN1CC(C(=O)NCCOc2ccc3c(c2)OCO3)CC1=O (stereo unspecified) | 103.1% |
| CCc1nonc1NC(=O)C(C)Oc1ccccc1F (stereo unspecified) | -3.063% |
| N#Cc1ccnc(N2CCC(NCCN3CCOCC3)CC2)c1 | -1.692% |
| CCN(CC)C(=O)c1nnn(-c2ccc(C)cc2)c1C1CC1 | -3.028% |
| CN(C)CCNC(=O)CC1CCN(c2cccnn2)CC1 | 87.97% |
| Cl.Fc1ccc(CN2CCC(c3n[nH]c4ncccc34)CC2)cc1F | 3.09% |
| CCc1c(C(=O)N2CC[C@H](N3CCOCC3)[C@H](CCCO)C2)csc1C | -10.58% |
| Cc1cccc(N(CCC(N)=O)CC(=O)NC2CCCC2)c1 | -5.461% |
| CC(NCc1cccc2c1OCCO2)c1cc2c(cc1Br)OCCO2 (stereo unspecified) | -2.569% |
| Cc1ccccc1N1CCCN(C(=O)CCCS(N)(=O)=O)CC1 | -5.383% |
| CN(C)c1nc(CNC(=O)NC2COc3ccccc32)cs1 (stereo unspecified) | -3.429% |
| CC(=O)N1CCC2(CC1)C(=O)N(c1cccnc1)c1ccc(F)cc12 | -4.26% |
| Cc1nccn1CCCC(=O)N1CCCC(c2noc(C(C)C)n2)C1 (stereo unspecified) | 94.02% |
| Cc1cc(C2CCCN2C(=O)Cn2c(C)cc(=O)c3ccccc32)on1 (stereo unspecified) | -2.941% |
| Cc1ncc(-c2ccnc(N3CCC[C@@H]3CO)n2)c(-c2cccnc2)n1 | 102.7% |
| Cc1cnc(C(=O)N2CCC3(CCN(Cc4ccccn4)C3=O)C2)cn1.O=C(O)C(F)(F)F (stereo unspecified) | 102.4% |
| O=S(=O)(N1CCN(CC2CC2)CC1)N1CCCC1c1ccco1 (stereo unspecified) | 8.161% |
| Cc1sc2nc(C(F)(F)F)nc(N3CCN(S(C)(=O)=O)CC3)c2c1C | 0.8403% |
| CC(=O)N(C)CC(=O)Nc1ccc(C)cc1OCc1ccccc1 | 2.382% |
| O=C(CNc1cc(Br)ccc1Br)NC1CCS(=O)(=O)C1 (stereo unspecified) | -18.44% |
| O=C(Cc1ccc2c(c1)OCCO2)NC1CCN(CC(F)F)CC1 | 2.104% |
